In PubChem BioAssay (NCATS):
Inconclusive results are not listed. Unmarked numbers belong to inactive results. Calls of active or inactive are those of the source. The call rests on the fitted dose curve; in most records, active means well fitted curve in the direction sought with a large enough effect; inconclusive means small, poorly fitted or top-dose-only effect, or another doubt; inactive means no such curve, though single readings can be large; an effect the other way counts as inactive or inconclusive.

Legend:
[1] = Quantitative High-Throughput drug screen in 47 multiple myeloma cell lines against the NCATS MIPE library collection: KMS26_JCRB cell viability assay (AID 1918975); further: nearly all actives have a fitted effect of over 45% in size
Method in brief: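 Myeloma cells (500 per well) were exposed to MIPE 4.0 compounds by pin transfer and incubated 48 hours at 37C, 5% CO2. Viability was read as ATP by CellTiter-Glo luminescence, normalised to DMSO (100%) and media-only (0%) wells.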

[2] = Quantitative High-Throughput drug screen in 47 multiple myeloma cell lines against the NCATS MIPE library collection: MMM1_PLB cell viability assay (AID 1918976); further: nearly all actives have a fitted effect of over 35% in size
Method in brief: (§1)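 MIPE 4.0 approved/investigational drugs; 500 cells/well; 48 h 37 °C humidified 5% CO2; CTG luminescence readout; DMSO = 100%, media = 0% viability.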

[3] = Quantitative High-Throughput drug screen in 47 multiple myeloma cell lines against the NCATS MIPE library collection: OCIMY1_PLB cell viability assay (AID 1918979); further: nearly all actives have a fitted effect of over 35% in size
Method in brief: as §1

[4] = Quantitative High-Throughput drug screen in 47 multiple myeloma cell lines against the NCATS MIPE library collection: MM1S_ATCC cell viability assay (AID 1918980); further: nearly all actives have a fitted effect of over 45% in size
Method in brief: as §1

[5] = Quantitative High-Throughput drug screen in 47 multiple myeloma cell lines against the NCATS MIPE library collection: MM1R_ATCC cell viability assay (AID 1918981); further: nearly all actives have a fitted effect of over 35% in size
Method in brief: as §1

[6] = Quantitative High-Throughput drug screen in 47 multiple myeloma cell lines against the NCATS MIPE library collection: LP1_DSMZ cell viability assay (AID 1918982); further: nearly all actives have a fitted effect of over 35% in size
Method in brief: as §1

[7] = Quantitative High-Throughput drug screen in 47 multiple myeloma cell lines against the NCATS MIPE library collection: KMS28PE_JCRB cell viability assay (AID 1918983); further: nearly all actives have a fitted effect of over 35% in size
Method in brief: as §1

[8] = Quantitative High-Throughput drug screen in 47 multiple myeloma cell lines against the NCATS MIPE library collection: KMS34_JCRB cell viability assay (AID 1918985); further: nearly all actives have a fitted effect of over 40% in size
Method in brief: as §1

[9] = Quantitative High-Throughput drug screen in 47 multiple myeloma cell lines against the NCATS MIPE library collection: OCIMY5_PLB cell viability assay (AID 1918988); further: nearly all actives have a fitted effect of over 65% in size
Method in brief: as §1

[10] = Quantitative High-Throughput drug screen in 47 multiple myeloma cell lines against the NCATS MIPE library collection: OPM1_PLB cell viability assay (AID 1918989); further: nearly all actives have a fitted effect of over 40% in size
Method in brief: as §1

[11] = Quantitative High-Throughput drug screen in 47 multiple myeloma cell lines against the NCATS MIPE library collection: SKMM1_PLB cell viability assay (AID 1919863); conditions: SKMM1 myeloma viability, CellTiter-Glo ATP, 48 h; viability: active compounds read low; further: nearly all actives have a fitted effect of over 35% in size
Method in brief: as §1

[12] = Quantitative High-Throughput drug screen in 47 multiple myeloma cell lines against the NCATS MIPE library collection: U266_ATCC cell viability assay (AID 1919864); further: nearly all actives have a fitted effect of over 35% in size
Method in brief: as §1

[13] = Quantitative High-Throughput drug screen in 47 multiple myeloma cell lines against the NCATS MIPE library collection: XG6_PLB cell viability assay (AID 1919865); further: nearly all actives have a fitted effect of over 40% in size
Method in brief: as §1

[14] = Quantitative High-Throughput drug screen in 47 multiple myeloma cell lines against the NCATS MIPE library collection: XG1_PLB cell viability assay (AID 1919866); further: nearly all actives have a fitted effect of over 35% in size
Method in brief: as §1

[15] = Quantitative High-Throughput drug screen in 47 multiple myeloma cell lines against the NCATS MIPE library collection: MOLP8_DSMZ cell viability assay (AID 1918977); further: nearly all actives have a fitted effect of over 45% in size
Method in brief: as §1

[16] = Quantitative High-Throughput drug screen in 47 multiple myeloma cell lines against the NCATS MIPE library collection: NCIH929_DSMZ cell viability assay (AID 1918978); further: nearly all actives have a fitted effect of over 35% in size
Method in brief: as §1

[17] = Quantitative High-Throughput drug screen in 47 multiple myeloma cell lines against the NCATS MIPE library collection: L363_DSMZ cell viability assay (AID 1918984); further: nearly all actives have a fitted effect of over 40% in size
Method in brief: as §1

[18] = Quantitative High-Throughput drug screen in 47 multiple myeloma cell lines against the NCATS MIPE library collection: OCIMY7_PLB cell viability assay (AID 1918987); conditions: OCI-MY7 myeloma viability, CellTiter-Glo ATP, 48 h; viability (% of DMSO): at 45.8 µM (top of the series); further: nearly all actives have a fitted effect of over 65% in size
Method in brief: as §1

[19] = Quantitative High-Throughput drug screen in 47 multiple myeloma cell lines against the NCATS MIPE library collection: VP6_DJ cell viability assay (AID 1919867); further: nearly all actives have a fitted effect of over 40% in size
Method in brief: as §1
Potency means the concentration at half of the fitted maximal effect.

Row | SMILES | Potency [1] | Potency [2] | Potency [3] | Potency [4] | Potency [5] | Potency [6] | Potency [7] | Potency [8] | Potency [9] | Potency [10] | Potency [11] | Potency [12] | Potency [13] | Potency [14] | Potency [15] | Potency [16] | Potency [17] | Potency [18] | Potency [19] | viability [11] [%]
1 | CO[C@H]1C=CC=C(C)C(=O)NC2=CC(=O)C(NCCN(C)C)=C(C[C@@H](C)C[C@H](OC)[C@@H](O)[C@@H](C)C=C(C)[C@@H]1OC(N)=O)C2=O | 0.0332 µM (active) | 1.66 µM (active) | 0.132 µM (active) | 0.105 µM (active) | 0.0296 µM (active) | 0.418 µM (active) | 0.0166 µM (active) | 0.0132 µM (active) | 0.0118 µM (active) | 0.0662 µM (active) | 0.372 µM (active) | 0.0662 µM (active) | 0.105 µM (active) | 0.0372 µM (active) | – | – | – | – | – | –
2 | C[C@]12CCC3c4ccc(O)cc4CCC3C1CCC2=O (stereo partly drawn) | 3.32 µM (active) | – | inactive | – | inactive | 18.7 µM (active) | 11.8 µM (active) | 10.5 µM (active) | 0.0019 µM (active) | – | – | inactive | inactive | inactive | 20.9 µM (active) | inactive | – | – | – | –
3 | CC(C)n1cnc2c(NCCCCCCNC(=O)OC(C)(C)C)nc(NCCO)nc21 | 23.5 µM (active) | 18.7 µM (active) | – | 20.9 µM (active) | 20.9 µM (active) | 18.7 µM (active) | 18.7 µM (active) | – | 29.6 µM (active) | 20.9 µM (active) | – | 9.35 µM (active) | 26.4 µM (active) | 23.5 µM (active) | – | – | – | – | – | –
4 | CN(C)C1CCN(C(=O)c2ccc(NC(=O)Nc3nc(N4CCOCC4)nc(N4CCOCC4)n3)cc2)CC1 | 0.0209 µM (active) | 0.0235 µM (active) | 5.9 µM (active) | 0.0332 µM (active) | 0.0418 µM (active) | – | 0.0132 µM (active) | 0.132 µM (active) | 0.0418 µM (active) | – | – | – | – | – | – | – | – | – | – | –
5 | Nc1ncnc2c1ncn2[C@@H]1O[C@@H](CO)[C@H](O)[C@H]1O | inactive | – | inactive | inactive | – | inactive | inactive | – | – | inactive | – | – | inactive | inactive | inactive | inactive | – | – | – | –
6 | O=C(NOCC(O)CO)c1cc(Br)c(F)c(F)c1Nc1ccc(I)cc1F (stereo not drawn) | inactive | – | inactive | – | inactive | – | inactive | – | – | – | – | inactive | 2.35 µM (active) | – | inactive | 1.05 µM (active) | inactive | 0.0166 µM (active) | – | –
7 | CC(=O)O[C@]1(C(C)=O)CC[C@@H]2[C@@H]3C[C@H](C)C4=CC(=O)CC[C@]4(C)[C@H]3CC[C@@]21C | 23.5 µM (active) | 20.9 µM (active) | – | 13.2 µM (active) | 20.9 µM (active) | – | – | – | 16.6 µM (active) | – | – | 20.9 µM (active) | 23.5 µM (active) | – | – | – | – | 23.5 µM (active) | 14.8 µM (active) | –
8 | CC[C@H]1OC(=O)[C@H](C)[C@@H](O[C@H]2C[C@@](C)(OC)[C@@H](O)[C@H](C)O2)[C@H](C)[C@@H](O[C@@H]2O[C@H](C)C[C@H](N(C)C)[C@@H]2O)[C@](C)(O)C[C@@H](C)CN(C)[C@H](C)[C@@H](O)[C@]1(C)O | inactive | – | inactive | 18.7 µM (active) | – | inactive | inactive | – | – | – | 16.6 µM (active) | 9.35 µM (active) | – | – | – | inactive | – | – | – | –
9 | COc1ccc(-c2cc(=O)c3c(O)cc(O)cc3o2)cc1O | 5.9 µM (active) | 0.935 µM (active) | inactive | 6.62 µM (active) | 16.6 µM (active) | – | inactive | 20.9 µM (active) | 2.64 µM (active) | 7.43 µM (active) | – | 8.33 µM (active) | 2.35 µM (active) | 2.09 µM (active) | – | – | 5.9 µM (active) | 3.72 µM (active) | – | 119
10 | CC(C)OC(=O)C(C)(C)Oc1ccc(C(=O)c2ccc(Cl)cc2)cc1 | 11.8 µM (active) | 18.7 µM (active) | inactive | inactive | – | – | 16.6 µM (active) | – | – | – | – | 11.8 µM (active) | inactive | – | – | – | inactive | inactive | – | –
11 | O=c1cc(CN2CCOCC2)occ1OCCCCCSc1ccnc2cc(C(F)(F)F)ccc12 | 16.6 µM (active) | 16.6 µM (active) | – | – | – | 18.7 µM (active) | – | – | 16.6 µM (active) | – | – | – | 3.32 µM (active) | 11.8 µM (active) | – | – | 16.6 µM (active) | 11.8 µM (active) | 7.43 µM (active) | 111
12 | O=C(OCC#CCSc1nnc(-c2cccc3ccccc23)o1)c1cc2ccccc2s1 | inactive | – | inactive | inactive | – | inactive | – | – | – | inactive | – | inactive | inactive | inactive | – | inactive | inactive | inactive | inactive | –
